In the library only some 22% were active in any assay of this set; here they are far more common.
CYP2C9 act: increases human cytochrome P450 2C9 activity; P11712; recombinant CYP2C9, luciferin-H conversion, luminescence; stronger effect = higher value; factor 1 = untreated enzyme, 0 = blocked; activation factor at 5 µM; actives 1.4% (n = 96,000);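 active = activation factor of 2 or more for CYP2C9 at a 5 µM dose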;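 note: 0 = sulfaphenazole-blocked wells and 1 = vehicle-only wells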
Target sequence (P11712 whole entry, looked up): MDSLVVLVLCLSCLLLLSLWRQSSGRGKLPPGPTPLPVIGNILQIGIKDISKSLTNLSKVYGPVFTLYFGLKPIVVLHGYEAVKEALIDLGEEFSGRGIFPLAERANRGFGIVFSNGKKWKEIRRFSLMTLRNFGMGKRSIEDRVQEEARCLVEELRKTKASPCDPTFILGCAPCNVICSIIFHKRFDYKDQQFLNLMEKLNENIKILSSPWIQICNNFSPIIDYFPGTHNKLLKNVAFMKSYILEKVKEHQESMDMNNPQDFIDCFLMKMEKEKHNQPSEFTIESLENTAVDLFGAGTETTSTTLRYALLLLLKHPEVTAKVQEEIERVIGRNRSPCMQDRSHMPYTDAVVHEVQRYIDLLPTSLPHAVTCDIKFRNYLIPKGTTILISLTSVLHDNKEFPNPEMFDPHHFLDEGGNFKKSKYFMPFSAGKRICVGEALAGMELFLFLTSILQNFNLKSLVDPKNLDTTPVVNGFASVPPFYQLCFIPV
CYP2C19 inh: inhibitors of human CYP2C19; inhibition, % at 5 µM; P33261; actives 21% (n = 96,000); CYP2C19 Supersomes, luciferin-H EGE luminescence, 30 min;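 active = CYP2C19 inhibition above a set limit at 5 µM in the primary screen, cut at about 50% in these data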;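 note: plate controls were negative control wells for no effect and 2.5 mM tranylcypromine positive control for full effect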
CYP2C19 act: increases human CYP2C19 enzyme activity; AID 1025; recombinant CYP2C19, luciferin-H EGE luminescence; stronger effect = higher value; 0 = fully inhibited enzyme, 1 = untreated enzyme; 96,000 tested, under 10 active; activation factor at 5 µM;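 active = activation factor of at least 2 at 5 µM in the primary screen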;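 note: 0 = wells with 2.5 mM tranylcypromine and 1 = vehicle-only wells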
CYP2C9 inh: inhibitors of human CYP2C9; P11712; CYP2C9 Supersomes, luciferin-H conversion, luminescence; inhibition, % at 5 µM; actives 20% (n = 96,000);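 active = blocking of liver enzyme CYP2C9 beyond about 50% at 5 µM, limit read from the data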
Measles CPE: protection of cells from measles virus; Measles virus-infected cells, CPE protection, absorbance; protection (pct of control), % at 4 µM; actives 1.5% (n = 140,000); AID 841; in the data active = protection mostly above about 24%, no sharp cut-off; inactive = mostly below about 26%
Active calls of the source: *; x = no result given.

SMILES | CYP2C9 act | CYP2C19 inh | CYP2C19 act | CYP2C9 inh | Measles CPE
O=C(Nc1ccc2c(c1)OCO2)c1ccc(Br)s1 | 0.6 | 54.0* | 0.5 | 35.4 | 10.4
O=C(Nc1nccs1)C(NS(=O)(=O)c1ccc(Br)s1)c1ccccc1 (stereo not drawn) | 0.4 | 37.7 | 0.6 | 62.3* | 3.4
COc1ccc(OC)c(S(=O)(=O)n2nnc3ccccc32)c1 | 1.8 | 59.4* | 0.4 | -76.8 | 16.2
NC(=O)COc1ccc(NC(=O)OCc2ccccc2)cc1 | 0.9 | 18.9 | 0.8 | 6.7 | 7.0
O=C(c1cccc(S(=O)(=O)N2CCOCC2)c1)N1CCCC1 | 1 | 4.3 | 1 | 1.2 | 1.2
CCOc1ccc(NC(=S)N(CCc2c(C)[nH]c3ccccc23)Cc2ccco2)cc1 | x | x | x | x | 4.9
CC(NC(=O)c1cc2c(s1)CCCC2)C(C)(C)C (stereo not drawn) | 1 | 0.1 | 1 | 1.8 | 2.6
CCOc1ccc2nc(NCCCNS(=O)(=O)c3ccccc3)c(C#N)cc2c1 | 0.5 | 36.4 | 0.6 | 54.8* | 14.7
Cc1ccnc2nc(C(=O)Nc3ccc4c(c3)OCO4)nn12 | 0.6 | 75.3* | 0.2 | 43.9 | 4.2
COc1ccc(NC(=O)C2=C(C)Nc3ncnn3C2c2ccccc2C(F)(F)F)c(OC)c1 (stereo not drawn) | 0.5 | 38.5 | 0.6 | 45.1 | 7.4
CCCCN(C)CCCNC(=O)CCn1nc(-c2ccccc2)ccc1=O | 1 | -5.5 | 1.1 | 0.7 | 8.6
COc1ccc(S(=O)(=O)N2CCOCC2)cc1Cl | 3.3* | 58.9* | 0.4 | -234.2 | 6.0
Cc1ccc(Cl)cc1N1CCN(C(=O)C2(S(=O)(=O)c3ccc(Cl)cc3)CC2)CC1 | 0.1 | 83.9* | 0.2 | 88.9* | 4.7
O=C(c1cc(Br)c(Br)s1)N1CCN(C/C=C/c2ccccc2)CC1 | 0.8 | 27.2 | 0.7 | 16.6 | 10.6
CCCc1cc(C(=O)N(C2CCCCC2)C2CCCCC2)no1 | 0.2 | 63.7* | 0.4 | 81.1* | 3.3
CCOCCCNC(=S)NCCNc1nc2ccc(C)cc2cc1C#N | x | x | x | x | 54.9*
CCCn1c2c(c(O)c(C(=O)Nc3ccccc3)c1=O)CCCC2 | 0.2 | 13.4 | 0.9 | 75.9* | 3.0
CC(C)C12CN3CC(C(C)C)(CN(C1)C3c1ccc3c(c1)OCO3)C2=O (stereo not drawn) | 0.2 | 92.3* | 0.1 | 75.4* | 21.0
O=C(CSc1n[nH]c(-c2cccnc2)n1)Nc1ccccc1 | x | x | x | x | 4.6
CCOc1ccc(NC(=O)CN2CCN(CC(=O)Nc3ccc(Cl)c(C(F)(F)F)c3)CC2)cc1 | 0.7 | 23.3 | 0.8 | 31.8 | 10.6
CC1=C(C#N)C2C(/C1=N/O)C2(C)C (stereo not drawn) | 0.8 | 23.8 | 0.8 | 20.2 | 8.5
Cc1cc(C)nc(NS(=O)(=O)c2ccc(NC(=O)c3ccc(S(=O)(=O)N4CC(C)OC(C)C4)cc3)cc2)n1 (stereo not drawn) | x | x | x | x | 14.6
Cc1cc(S(=O)(=O)N2CCN(Cc3ccc4c(c3)OCO4)CC2)cc(C)c1N1CCCC1=O | 0.6 | 16.0 | 0.8 | 36.3 | 12.6
O=C(Nc1ccc2c(c1)OCCO2)c1cccs1 | x | x | x | x | 9.1
COc1ccc(OC)c(NC(=O)COC(=O)c2ccc(S(=O)(=O)N3CCOCC3)cc2)c1 | 0.9 | 8.4 | 0.9 | 5.7 | 3.2
SMILES | CYP2C9 act | CYP2C19 inh | CYP2C19 act | CYP2C9 inh | Measles CPE
COc1cccc(C(=O)Nc2ccc(S(=O)(=O)Nc3nccc(C)n3)cc2)c1 | x | x | x | x | 29.8*
CCC(C)C1C(C#N)=C(N)Oc2n[nH]c(C)c21 (stereo not drawn) | x | x | x | x | -0.4
COc1ccc(C2C(=O)N(CCc3ccccc3)CC(=O)N2C2CCCCC2)cc1 (stereo not drawn) | 0.7 | 14.2 | 0.9 | 30.2 | 47.7
CC(C)(C)c1cc(NC(=O)COC(=O)C2CC2)n(-c2ccccc2)n1 | 0.8 | 55.9* | 0.4 | 22.6 | 1.3
O=C1NC2(CCc3ccccc3C2)C(=O)N1CCOc1cccc(Cl)c1 (stereo not drawn) | x | x | x | x | 23.4*
CC(C)CC(=O)NC1(C(F)(F)F)C(=O)Nc2c1c(=O)n(C)c(=O)n2C (stereo not drawn) | 1 | -8.0 | 1.1 | -1.1 | 4.1
COc1ccccc1N(CC(=O)Nc1ccccc1C(=O)NC(C)C)S(C)(=O)=O | 0.6 | -0.7 | 1 | 40.8 | 16.0
CN1CC=C2C(C#N)=C(N)C(C#N)(C#N)C(c3cccc(Cl)c3Cl)C2C1 (stereo not drawn) | 0.1 | 93.0* | 0.1 | 90.9* | 12.6
CC1CC(C)CN(c2ccc(C(=O)OCC(=O)NC3CCCc4ccccc43)cc2[N+](=O)[O-])C1 (stereo not drawn) | 0.5 | 21.8 | 0.8 | 52.4* | 3.2
